# Bioassay records: PubChem BioAssay, National Center for Advancing Translational Sciences (NCATS)
# AmpC detergent = blocks E. coli AmpC beta-lactamase in detergent assay; AID 485294; 370,000 tested, 0.041% active; AmpC hydrolysis of nitrocefin, absorbance 480 nm, 0.01% Triton; Potency, µM (top dose mostly 114 µM), without a hit: at the top dose activity change, negative = inhibition, usual class: inhibitors;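 also: 0% = no-compound wells and -100% = no-enzyme wells; nearly all actives have a fitted effect of over 25% in size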
# Target sequence (P00811 whole entry, looked up): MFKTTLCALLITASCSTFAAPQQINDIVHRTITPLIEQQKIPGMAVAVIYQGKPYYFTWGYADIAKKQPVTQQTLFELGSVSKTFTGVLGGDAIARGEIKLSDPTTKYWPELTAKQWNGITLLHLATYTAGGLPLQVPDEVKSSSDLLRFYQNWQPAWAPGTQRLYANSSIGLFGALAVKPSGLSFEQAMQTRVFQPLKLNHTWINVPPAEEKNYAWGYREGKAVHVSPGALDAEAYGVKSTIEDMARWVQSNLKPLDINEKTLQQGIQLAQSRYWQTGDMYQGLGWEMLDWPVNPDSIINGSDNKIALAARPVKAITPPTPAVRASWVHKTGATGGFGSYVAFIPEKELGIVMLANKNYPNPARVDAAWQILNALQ
#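 AmpC (5.3 nM in the dispensed reagent) in 20 mM phosphate pH 7.0 with 0.01% (detergent screen) or 0.0001% Triton X-100 was preincubated with compounds for 15 min at room temperature. Nitrocefin was then added from an 800 uM solution, and hydrolysis was followed at 480 nm.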
# Sm TGR inh = S. mansoni TGR enzyme inhibition; 360,000 tested, 3% active; AID 485364; purified TGR, DTNB reduction, TNB absorbance 405 nm; Potency, µM (doses to about 114 µM), for inactives: top-dose activity change, negative = inhibition, hits mostly inhibitors; also: nearly all actives have a fitted effect of over 60% in size
#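 TGR 20 nM + NADPH 100 uM (dispensed conc.), cpd preinc 15 min RT; start with NADPH (500 uM addition) then DTNB (15 mM addition). Kinetic TNB absorbance, 405 nm filter. Four-parameter Hill fit across titration.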
# AmpC inh no detg = inhibitors of E. coli AmpC beta-lactamase without detergent. AID 485341. P00811. Potency, µM (top dose mostly 57.1 µM), inactives show at the highest dose activity change, negative = inhibition, hits mostly inhibitors. 330,000 tested, 0.52% active. AmpC nitrocefin hydrolysis, absorbance 480 nm, 0.0001% Triton;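 also: plate controls were no compound for no effect and no enzyme for full effect; nearly all actives have a fitted effect of over 20% in size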
#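 AmpC (5.3 nM in the dispensed reagent) in 20 mM phosphate pH 7.0 with 0.01% (detergent screen) or 0.0001% Triton X-100 was preincubated with compounds for 15 min at room temperature. Nitrocefin was then added from an 800 uM solution, and hydrolysis was followed at 480 nm.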
# An asterisk follows results filed as active; ? = inconclusive; nt = not tested or not shown; [ ] = remark or other dose. In the library only some 3.3% were active in any assay of this set; here they are far more common. Calls follow the shape of the dose curve; as a rule, active = well fitted curve in the direction sought with a large enough effect; inconclusive = small, poorly fitted or top-dose-only effect, or another doubt; inactive = no such curve, though single readings can be large; an effect the other way counts as inactive or inconclusive. Unless noted, % is scaled to controls: 0 for no effect and ±100 for the full control effect; potency is read from the fitted curve at half-maximal effect.
SMILES,AmpC detergent,Sm TGR inh,AmpC inh no detg
CCN(CC)S(=O)(=O)c1ccc(NC(=O)c2ccc(OCC3CCCO3)cc2)cc1 (stereo unspecified),1%,-9%,-3%
O=C(CCC(=O)c1cccs1)NCc1cccc(Cl)c1,-2%,11%,-19%
CCCCNC(=O)CS(=O)Cc1nc(-c2cccc(Cl)c2)oc1C (stereo unspecified),?,32µM*,35%
S=C(Nc1cccc(Cl)c1)Nc1cccc2cnccc12,4%,25µM*,-37%
CCc1ccc(Nc2nc(C)cc(C)n2)cc1,1%,-23%,-1%
CCC1CCCCN1C(=O)CSc1nc2c([nH]c3ccccc32)c(=O)n1-c1cccc(OC)c1 (stereo unspecified),-6%,-1%,nt
COc1ccc(C(=O)Nc2ccc(CN3CCOCC3)cc2)cc1Br,?,?,-5%
COc1ccc(-c2cn3cccnc3n2)cc1NC(=O)c1ccccc1C(F)(F)F,2%,7%,nt
CCCCn1c(=O)c(CCC(=O)O)nc2ccccc21,-7%,-30%,-13%
COc1ccc(C(=O)O)cc1NC(=S)NC(=O)c1ccc(-c2ccc(Cl)cc2)o1,4%,28µM*,-23%
O=C(O)CCc1ccc(-c2ccccc2)n1-c1cccc(Br)c1,14%,16µM*,nt
CCOC(=O)N1CCN(Cc2ccc(O)c3ncccc23)CC1,3%,0.28µM*,19%
S=c1[nH]nc(-c2ccco2)n1-c1ccccc1Cl,-6%,16%,-10%
CC1=NNC(=O)C1C(c1cccc(O)c1)C(C#N)C#N (stereo unspecified),-9%,2%,-18%
Cc1ccc(CCC(=O)NCc2ccccc2)o1,9%,35µM*,22%
Cc1ccccc1Cn1nc(C)c(NC(=O)c2cc3nc(-c4ccco4)cc(C(F)(F)F)n3n2)c1C,-15%,-23%,155%
COc1cccc(CNC(=O)CN2C(=O)CCn3nc(-c4cn(C)c5ccccc45)cc32)c1OC,12%,16µM*,nt
Cc1ccc(S(=O)(=O)N/N=C\c2ccc(C)o2)cc1,-9%,35µM*,-25%
COC(=O)c1cc(CNC(=O)C(C)NS(=O)(=O)c2ccc(C)c(C)c2)ccc1OC (stereo unspecified),1%,-4%,22%
COc1ccc(NC(=O)c2ccco2)cc1NC(=O)COc1ccccc1Cl,19%,-2%,nt
CC[N+](C)(CC)CCC(c1ccccc1)C1CCCCC1 (stereo unspecified),-17%,18µM*,18%
CCOc1ccc(N(C(=O)CNC(=O)c2ccco2)C(C(=O)NC2CCCC2)c2cccnc2)cc1 (stereo unspecified),2%,23%,2%
Cc1ccc(/C=N/NC(=O)c2cccc(S(=O)(=O)N3CCOCC3)c2)o1,-7%,-18%,-30%
Cc1ccc(C(=O)Nc2ccc(S(=O)(=O)NCc3ccco3)cc2)cc1,5%,50µM*,-23%
O=C(Nc1c(F)cccc1F)C1CCN(C(=O)c2cccs2)CC1,1%,22%,-21%
SMILES,AmpC detergent,Sm TGR inh,AmpC inh no detg
COc1c(C)cc(S(=O)(=O)NCc2ccco2)c(C)c1C,-5%,-22%,-14%
CC1CCCC(NC(=O)CCC(=O)NCc2ccccc2)C1C (stereo unspecified),0%,-5%,-1%
COc1ccc(OCCCCOc2ccccc2Cl)cc1,-1%,9%,-16%
CCOC(=O)c1ccccc1NC(=O)c1sc2nc3n(c(=O)c2c1C)CCCC3,16%,45µM*,nt
CN(C)/C=C1\C(=O)NN=C1C(F)(F)F,4%,-3%,-26%
COc1ccccc1NC(=S)N=Nc1c(O)[nH]c2ccc(Br)cc12,5%,-11%,-35%
CC(=O)c1ccc(NC(=S)Nc2ccc(N3CCOCC3)cc2)cc1,4%,45µM*,-17%
COc1ccc(S(=O)(=O)NC(C)C(=O)NCC2CCCO2)cc1OC (stereo unspecified),-4%,2%,1%
Cc1cc(N=Nc2ccc(C)c(N=Nc3cc(C)c(N)cc3N)c2)c(N)cc1N,-8%,-22%,21%
Cc1cc(C)c[n+](CC(=O)c2ccc(C)c([N+](=O)[O-])c2)c1,?,-17%,-22%
O=C(NNC1CC(=O)N(c2ccc(Br)cc2)C1=O)c1cccs1 (stereo unspecified),?,?,-31%
CC(C)(C)NC(=O)c1ccc(COc2ccc(Cl)cc2Cl)o1,0%,?,35%
Cc1ccccc1OC(=O)c1snnc1C,22%,7%,nt
CCC1=C(OC(=O)N(CC)CC)N2C(=O)OC(=NCCc3c[nH]c4ccccc34)[C@]2(Cc2ccccc2)[C@H]2C1=CC[C@H]1C(=O)NC(=O)[C@H]12,3%,-1%,51%
CCC(=O)N1CCC2(CC1)Oc1ccc(F)cc1C(=O)C21CC(c2ccccc2)=NO1 (stereo unspecified),2%,50µM*,174%
COc1ccccc1-c1nnc(NC(=O)CSc2nncn2C)s1,-5%,9%,-12%
Cc1ccc(C(c2c(O)nc3n(c2=O)CCS3)c2c(O)nc3n(c2=O)CCS3)cc1,?,2.8µM*,-21%
O=C(Nc1nc2ccccc2n1CCOc1ccccc1)c1ccco1,-13%,-14%,-13%
Cc1[nH]c(=O)c(C(=O)/C=C/c2ccccc2F)c2c1CCCC2,-2%,100µM*,-20%
Cc1ccc(CNC(=O)c2cc3c(=O)n(C)c4ccccc4c3n2C)cc1,?,9%,-22%
CC(=O)Nc1ccc(N(C(=O)CNC(=O)c2cccs2)C(C(=O)NCC2CCCO2)c2ccccc2)cc1 (stereo unspecified),-14%,21%,-5%
COc1ccc(N2C(=O)CC(NCC#N)C2=O)cc1 (stereo unspecified),-3%,14µM*,-18%
CC(=O)c1cccc(OCc2cc(C(=O)N3CC4C[C@@H]5CC3C[C@H](C4)C5)no2)c1,-3%,32µM*,53%
Cc1ccc(NC(=O)Cn2c(CCC(=O)O)ccc2-c2ccc(Cl)cc2)cc1,-2%,?,-21%
COc1ccc(NC(=S)NC(=O)CC(C)C)c(OC)c1,?,40µM*,-29%
SMILES,AmpC detergent,Sm TGR inh,AmpC inh no detg
Nc1ccccc1NC(=O)CCn1c(=S)[nH]c2ccccc2c1=O,0%,5%,-35%
Cc1cc(C)n(-c2nc(C)c(C)c(=O)n2CC(=O)Nc2cccc([N+](=O)[O-])c2)n1,2%,5%,nt
Cc1ccccc1N1C(=O)CC(Nc2ccc3c(c2)OCO3)C1=O (stereo unspecified),7%,?,-11%
CCn1c2ccc(Cl)cc2c2nc3ccccc3nc21,-13%,28µM*,0%
O=C1C=C(NCc2ccccc2)CCC1,-15%,-3%,-6%
Cc1oc(-c2cccs2)nc1CN1CCN(Cc2ccc(F)c(F)c2)C(CCO)C1 (stereo unspecified),12%,-29%,150%
CN1CCN(S(=O)(=O)c2ccc(NC(=S)NC(=O)c3ccccc3)cc2)CC1,?,?,17%
